Reference: publication PMC7862700, “An all-to-all approach to the identification of sequence-specific readers for epigenetic DNA modifications on cytosine”

Experiments:
Experiment in all cases: DAPPL (digital affinity profiling via proximity ligation, sequencing); 10 mM Tris-HCl pH 7.5, 50 mM NaCl, 1 mM DTT, 4% glycerol, room temperature, 30 min; GST-TFs on glutathione beads, 16-mer random dsDNA library, 0.1% formaldehyde crosslink after washing; high values mean tight binding
FEV = molecular target: T1, FEV (Homo sapiens, UniProt Q99581 1-238); conditions: protein: recombinant; tags: N-terminal GST; dsDNA, one strand shown
T1 sequence: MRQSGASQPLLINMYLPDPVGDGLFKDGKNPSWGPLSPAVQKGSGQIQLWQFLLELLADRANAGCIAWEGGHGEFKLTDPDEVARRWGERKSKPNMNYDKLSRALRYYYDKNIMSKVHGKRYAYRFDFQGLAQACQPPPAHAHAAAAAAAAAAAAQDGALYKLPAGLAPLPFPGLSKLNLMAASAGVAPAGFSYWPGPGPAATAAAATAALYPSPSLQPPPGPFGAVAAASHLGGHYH
How it was run: (§1)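 Human transcription factors fused to GST were expressed in yeast, captured on glutathione beads, given DNA barcodes and pooled with a GST-only negative control. Pools were incubated with 200 nmole of a 16-mer random double-stranded DNA library in Tris/NaCl/DTT/glycerol buffer at room temperature for 30 min. They were then washed, crosslinked with 0.1% formaldehyde, proximity-ligated (BsaI/T4 ligase, 1 h, 37 °C), PCR-amplified and sequenced on an Illumina NextSeq500. Binding signal is each 6-mer's read frequency for a factor divided by its frequency for the GST control.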

ETV5 = ETV5 (Homo sapiens, UniProt P41161 1-510); conditions: protein: recombinant; tags: N-terminal GST; dsDNA, one strand shown
How it was run: as §1

HSF1 = HSF1 (Homo sapiens, UniProt Q00613 1-529); conditions: protein: recombinant; tags: N-terminal GST; chain copies: 3; dsDNA, one strand shown
How it was run: as §1

SPIC = molecular target: T2, SPIC (Homo sapiens, UniProt Q8N5J4 1-248); conditions: protein: recombinant; tags: N-terminal GST; dsDNA, one strand shown
T2 sequence: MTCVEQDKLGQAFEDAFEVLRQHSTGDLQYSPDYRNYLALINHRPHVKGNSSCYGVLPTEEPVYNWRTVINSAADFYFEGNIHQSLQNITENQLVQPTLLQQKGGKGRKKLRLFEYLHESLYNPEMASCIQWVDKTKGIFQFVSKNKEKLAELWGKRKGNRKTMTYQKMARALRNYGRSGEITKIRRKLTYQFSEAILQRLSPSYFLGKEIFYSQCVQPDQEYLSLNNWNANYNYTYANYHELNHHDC
How it was run: as §1

ELF4 = ELF4 (Homo sapiens, UniProt Q99607 1-663); conditions: protein: recombinant; tags: N-terminal GST; dsDNA, one strand shown
How it was run: as §1

ELK4 = molecular target: T3, ELK4 (Homo sapiens, UniProt P28324-2 1-405); conditions: protein: recombinant; tags: N-terminal GST; dsDNA, one strand shown
T3 sequence: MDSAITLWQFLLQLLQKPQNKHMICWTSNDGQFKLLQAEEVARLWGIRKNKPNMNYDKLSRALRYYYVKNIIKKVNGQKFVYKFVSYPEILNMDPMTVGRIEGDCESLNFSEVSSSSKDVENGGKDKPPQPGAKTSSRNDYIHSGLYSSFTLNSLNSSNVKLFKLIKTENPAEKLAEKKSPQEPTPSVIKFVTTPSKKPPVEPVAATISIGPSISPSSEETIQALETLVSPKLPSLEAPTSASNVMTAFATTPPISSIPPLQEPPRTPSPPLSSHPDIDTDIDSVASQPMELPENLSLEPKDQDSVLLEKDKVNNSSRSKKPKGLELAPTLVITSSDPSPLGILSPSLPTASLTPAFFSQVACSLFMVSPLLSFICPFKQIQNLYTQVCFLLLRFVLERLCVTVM
How it was run: as §1

ETV2 = molecular target: T4, ETV2 (Homo sapiens, UniProt O00321 1-342); conditions: protein: recombinant; tags: N-terminal GST; dsDNA, one strand shown
T4 sequence: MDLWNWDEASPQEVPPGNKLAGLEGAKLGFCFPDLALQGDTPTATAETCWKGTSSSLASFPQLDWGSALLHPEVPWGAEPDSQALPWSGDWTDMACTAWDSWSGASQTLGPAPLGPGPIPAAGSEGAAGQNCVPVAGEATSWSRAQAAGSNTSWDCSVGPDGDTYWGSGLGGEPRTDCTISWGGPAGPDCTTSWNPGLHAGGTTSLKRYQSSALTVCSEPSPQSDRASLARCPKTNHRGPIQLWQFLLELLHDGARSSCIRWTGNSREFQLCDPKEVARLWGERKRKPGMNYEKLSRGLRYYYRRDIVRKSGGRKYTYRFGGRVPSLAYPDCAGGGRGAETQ
How it was run: as §1

ELF3 = molecular target: T5, ELF3 (Homo sapiens, UniProt P78545 1-371); conditions: protein: recombinant; tags: N-terminal GST; dsDNA, one strand shown
T5 sequence: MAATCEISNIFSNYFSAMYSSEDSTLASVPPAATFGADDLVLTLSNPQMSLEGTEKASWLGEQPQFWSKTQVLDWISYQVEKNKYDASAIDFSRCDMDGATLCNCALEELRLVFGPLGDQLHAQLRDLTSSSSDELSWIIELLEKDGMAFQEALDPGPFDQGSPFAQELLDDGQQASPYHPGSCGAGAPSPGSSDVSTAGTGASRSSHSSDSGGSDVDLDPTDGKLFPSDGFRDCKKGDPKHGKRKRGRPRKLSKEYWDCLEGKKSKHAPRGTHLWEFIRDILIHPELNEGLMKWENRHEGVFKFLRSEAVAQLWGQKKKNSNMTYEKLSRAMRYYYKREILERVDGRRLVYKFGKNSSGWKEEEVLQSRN
How it was run: as §1

CRX = CRX (Homo sapiens, UniProt O43186 1-299); conditions: protein: recombinant; tags: N-terminal GST; dsDNA, one strand shown
How it was run: as §1

ETV1 = ETV1 (Homo sapiens, UniProt P50549 1-477); conditions: protein: recombinant; tags: N-terminal GST; dsDNA, one strand shown
How it was run: as §1

ELF4, sequence (Q99607 whole entry): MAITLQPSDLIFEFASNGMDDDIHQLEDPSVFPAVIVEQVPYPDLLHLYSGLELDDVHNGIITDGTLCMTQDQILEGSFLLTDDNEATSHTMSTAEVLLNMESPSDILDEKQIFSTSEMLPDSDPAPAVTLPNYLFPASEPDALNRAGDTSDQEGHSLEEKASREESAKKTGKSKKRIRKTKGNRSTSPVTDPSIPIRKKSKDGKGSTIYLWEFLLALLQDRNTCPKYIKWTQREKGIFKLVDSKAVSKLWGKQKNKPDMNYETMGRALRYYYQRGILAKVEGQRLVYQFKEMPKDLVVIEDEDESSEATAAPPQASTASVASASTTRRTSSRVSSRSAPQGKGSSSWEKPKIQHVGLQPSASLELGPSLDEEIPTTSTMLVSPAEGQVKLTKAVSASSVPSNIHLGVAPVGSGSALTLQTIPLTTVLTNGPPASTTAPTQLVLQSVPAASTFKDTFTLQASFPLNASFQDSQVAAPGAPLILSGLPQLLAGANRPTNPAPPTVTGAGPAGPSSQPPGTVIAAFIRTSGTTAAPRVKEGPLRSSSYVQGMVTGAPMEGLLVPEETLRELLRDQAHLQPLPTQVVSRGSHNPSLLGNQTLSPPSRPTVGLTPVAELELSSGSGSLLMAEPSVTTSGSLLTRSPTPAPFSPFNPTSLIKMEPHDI
CRX, sequence (O43186 whole entry): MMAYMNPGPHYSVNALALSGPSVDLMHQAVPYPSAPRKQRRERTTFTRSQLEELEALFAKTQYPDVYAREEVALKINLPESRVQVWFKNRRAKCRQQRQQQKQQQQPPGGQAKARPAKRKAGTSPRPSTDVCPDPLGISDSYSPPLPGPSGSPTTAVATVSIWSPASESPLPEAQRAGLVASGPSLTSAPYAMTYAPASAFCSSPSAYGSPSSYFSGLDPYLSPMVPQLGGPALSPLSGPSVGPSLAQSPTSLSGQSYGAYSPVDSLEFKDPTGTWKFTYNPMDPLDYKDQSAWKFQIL
HSF1, sequence (Q00613 whole entry): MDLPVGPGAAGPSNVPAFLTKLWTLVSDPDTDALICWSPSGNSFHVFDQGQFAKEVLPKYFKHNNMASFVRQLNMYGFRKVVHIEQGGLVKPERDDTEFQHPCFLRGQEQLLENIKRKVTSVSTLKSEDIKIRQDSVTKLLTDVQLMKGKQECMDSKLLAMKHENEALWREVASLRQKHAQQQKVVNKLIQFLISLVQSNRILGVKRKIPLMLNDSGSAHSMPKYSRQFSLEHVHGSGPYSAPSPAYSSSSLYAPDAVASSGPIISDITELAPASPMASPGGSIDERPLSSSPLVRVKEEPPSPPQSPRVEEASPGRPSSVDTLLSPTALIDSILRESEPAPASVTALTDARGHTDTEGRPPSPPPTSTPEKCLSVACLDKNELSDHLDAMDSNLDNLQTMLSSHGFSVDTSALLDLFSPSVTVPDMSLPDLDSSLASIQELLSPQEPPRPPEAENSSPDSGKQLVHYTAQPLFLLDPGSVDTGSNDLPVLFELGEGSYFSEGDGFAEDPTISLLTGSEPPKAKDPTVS
ETV1, sequence (P50549 whole entry): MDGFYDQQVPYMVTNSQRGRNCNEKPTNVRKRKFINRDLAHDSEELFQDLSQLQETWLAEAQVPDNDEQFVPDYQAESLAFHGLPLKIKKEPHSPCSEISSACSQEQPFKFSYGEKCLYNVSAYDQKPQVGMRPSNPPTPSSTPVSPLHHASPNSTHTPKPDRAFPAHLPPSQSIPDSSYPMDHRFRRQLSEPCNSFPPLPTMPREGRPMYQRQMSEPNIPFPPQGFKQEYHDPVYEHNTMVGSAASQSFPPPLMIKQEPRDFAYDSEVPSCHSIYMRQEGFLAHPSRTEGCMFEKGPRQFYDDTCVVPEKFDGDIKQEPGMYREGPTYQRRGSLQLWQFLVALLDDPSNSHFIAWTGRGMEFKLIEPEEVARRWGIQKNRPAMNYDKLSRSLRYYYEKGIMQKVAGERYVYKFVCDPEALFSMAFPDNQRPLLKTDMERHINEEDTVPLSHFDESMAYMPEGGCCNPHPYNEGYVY
ETV5, sequence (P41161 whole entry): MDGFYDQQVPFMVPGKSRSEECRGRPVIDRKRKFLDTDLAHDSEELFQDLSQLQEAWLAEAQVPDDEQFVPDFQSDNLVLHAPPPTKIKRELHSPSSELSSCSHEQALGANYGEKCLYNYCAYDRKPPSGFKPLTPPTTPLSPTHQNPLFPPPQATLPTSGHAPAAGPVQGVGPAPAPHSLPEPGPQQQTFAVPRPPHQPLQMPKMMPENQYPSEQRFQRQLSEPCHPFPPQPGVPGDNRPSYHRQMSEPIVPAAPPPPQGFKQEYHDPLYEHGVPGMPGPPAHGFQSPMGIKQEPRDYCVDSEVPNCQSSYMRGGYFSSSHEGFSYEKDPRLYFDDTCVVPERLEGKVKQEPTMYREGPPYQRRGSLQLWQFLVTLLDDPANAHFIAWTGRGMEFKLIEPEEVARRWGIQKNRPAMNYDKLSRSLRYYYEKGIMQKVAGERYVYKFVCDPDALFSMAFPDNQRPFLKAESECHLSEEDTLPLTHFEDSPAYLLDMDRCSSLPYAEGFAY

ATGTTC
binding signal (FEV): 1.15 fold enrichment (6-mer frequency, TF over GST control) | binding signal (ETV5): 1.16 fold enrichment (6-mer frequency, TF over GST control) | binding signal (HSF1): 2.33 fold enrichment (6-mer frequency, TF over GST control) | binding signal (SPIC): 1.32 fold enrichment (6-mer frequency, TF over GST control) | binding signal (ELF4): 1.22 fold enrichment (6-mer frequency, TF over GST control) | binding signal (ELK4): 1.2 fold enrichment (6-mer frequency, TF over GST control) | binding signal (ETV2): 1.14 fold enrichment (6-mer frequency, TF over GST control) | binding signal (ELF3): 1.15 fold enrichment (6-mer frequency, TF over GST control) | binding signal (CRX): 1.22 fold enrichment (6-mer frequency, TF over GST control) | binding signal (ETV1): 1.3 fold enrichment (6-mer frequency, TF over GST control)
